Measured values: PubChem BioAssay (EPA / NIEHS)
The source made the active and inactive calls. Rule for the calls: active = hit-call score of the fitted dose curve at least 0.9, where 1 is the maximum; inactive = score below 0.9.

Tested on: TTR (gene 7276)
Experiment: CCTE_GLTED_hTTR_0.125uM: CCTE's human Transthyretin (hTTR) Inhibition Assay, with 0.125uM TTR, Great Lakes Toxicology and Ecology Division (GLTED) Lab (AID 2284431);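 note: hits lower the fluorescence signal relative to DMSO baseline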
Procedure, shortened: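 TTR 0.125uM + test chemical, 2 h; ANSA probe displacement; ex 380/em 475 fluorescence; signal loss vs DMSO control.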

SMILES | AC50
CCN=C1C=CC(=C(c2ccc(N(CC)CC)cc2)c2ccc(N(CC)CC)cc2)c2ccccc21 | 1.85 µM (active)
CCCCCCCC/C=C\CCCCCCCC(=O)N(C)CC(=O)O | 3.75 µM (active)
CCN=c1cc2oc3cc(NCC)c(C)cc3c(-c3ccccc3C(=O)OCC)c-2cc1C | 32.2 µM (active)
CCC(Cc1c(I)cc(I)c(N)c1I)C(=O)O (stereo not given) | 2.1 µM (active)
O=C(c1ccccc1)c1ccc(O)cc1O | 0.0464 µM (active)
